Compound activity from PubChem.
Hits are enriched below; roughly 3.1% of the tested compounds scored in any of these assays.
Tb PFK inh-1: T. brucei PFK enzyme inhibition | T. brucei PFK, ADP-Glo luminescence | hit rate 0.17% among 330,000 | Potency, µM (top dose mostly 57.5 µM), without a hit: at the highest dose activity, negative = inhibition, hits mostly inhibitors;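 also: 0% = uninhibited 1x PFK enzyme wells and -100% = no-enzyme wells; nearly all actives have a fitted effect of over 60% in size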
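Compounds were pin-transferred as a titration series up to 57 uM into substrate buffer (0.5 mM F6P, 0.1 mM ATP, pH 8.0), then 1.25 nM PFK was added and reactions ran 45 min before ADP-Glo detection.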
Pin1 inhibitor: inhibitors of human Pin1; AID 504891; Potency, µM (titrated, usually from 115 µM), for the others: top-dose activity, negative = inhibition, most hits filed as inhibitors; Pin1 FP peptide displacement, HiFluor488, 10 min; hit rate 0.009% among 390,000; active = well fitted inhibition curve with a large enough effect in the polarisation, with a control signal flat, not every such curve was filed as active; inconclusive = small, poorly fitted or top-dose-only effect, or effect the other way, or a change in a side signal; inactive = no such curve, though single readings can be large or run the other way; the % refers to the polarisation; also: % is scaled to controls: 0 for no effect and ±100 for the full control effect
TDP1 inh: inhibitors of human tyrosyl-DNA phosphodiesterase TDP1 | recombinant TDP1, AlphaScreen DNA substrate cleavage | Potency, µM (top dose mostly 130 µM), inactives show top-dose activity change, negative = inhibition, hits mostly inhibitors | hit rate 0.28% among 350,000; also: % is scaled to controls: 0 for no effect and ±100 for the full control effect; nearly all actives have a fitted effect of over 40% in size
Target sequence (Q9NUW8 whole entry, looked up): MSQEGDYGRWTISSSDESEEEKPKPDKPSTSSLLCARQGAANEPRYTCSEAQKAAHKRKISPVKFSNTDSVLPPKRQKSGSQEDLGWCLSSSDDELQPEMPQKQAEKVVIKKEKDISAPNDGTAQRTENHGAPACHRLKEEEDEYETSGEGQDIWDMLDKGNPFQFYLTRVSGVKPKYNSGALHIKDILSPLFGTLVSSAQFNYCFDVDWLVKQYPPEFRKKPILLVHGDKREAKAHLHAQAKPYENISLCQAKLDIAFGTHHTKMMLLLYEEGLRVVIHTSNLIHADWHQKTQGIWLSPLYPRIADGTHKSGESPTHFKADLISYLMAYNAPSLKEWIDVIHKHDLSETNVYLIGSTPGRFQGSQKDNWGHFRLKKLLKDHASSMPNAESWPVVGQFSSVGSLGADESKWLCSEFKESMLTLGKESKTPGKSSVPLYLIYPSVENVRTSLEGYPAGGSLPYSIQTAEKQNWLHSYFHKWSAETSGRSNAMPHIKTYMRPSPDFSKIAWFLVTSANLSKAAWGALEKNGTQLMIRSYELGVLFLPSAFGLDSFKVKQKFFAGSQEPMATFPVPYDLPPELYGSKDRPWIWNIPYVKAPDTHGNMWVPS
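Signal: AlphaScreen proximity between streptavidin donor and anti-FITC acceptor beads on intact substrate. Reaction: Tdp1 1 nM, substrate 15 nM final, 5 min RT after 15 min compound preincubation.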
VDR inh: vitamin D3 receptor (human) inhibition. P11473. VDR-SRC2-3 peptide fluorescence polarization, 2 h. Potency, µM, without a hit: max response, negative = inhibition, most hits filed as inhibitors. hit rate 0.93% among 400,000. AID 504847; also: % is scaled to controls: 0 for no effect and ±100 for the full control effect
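Fluorescence polarization assay of small-molecule disruption of VDR binding to coregulator peptide SRC2-3. Compounds and controls pin-transferred, then read after 2 h incubation at ambient room temperature.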
PLK1 PBD block: blocks phosphopeptide binding to human PLK1 polo-box domain; Plk1 PBD binding of FITC phosphopeptide, fluorescence polarization; Potency, µM, for inactives: max response, negative = inhibition, usual class: inhibitors; hit rate 2.8% among 360,000; AID 720504; also: series mostly up to about 57 µM; % is scaled to controls: 0 for no effect and ±100 for the full control effect; nearly all actives have a fitted effect of over 65% in size
S-ASM inh: human S-ASM enzyme inhibition | hit rate 0.006% among 340,000 | placental ASM, HMU-PC fluorogenic substrate, 60 min | P17405 | AID 504937 | Potency, µM (top dose mostly 57.5 µM), for inactives: top-dose activity change, negative = inhibition, actives largely listed as inhibitors
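Steps: dispense placental human ASM, pin compound, wait 10 min at room temperature, add HMU-PC0 substrate at 9 uM final, incubate 60 min at 37 °C, add stop solution raising pH to 10, read fluorescence.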
TbPFK ATP: orthogonal confirmation of T. brucei phosphofructokinase inhibitors. AID 504636. hit rate 47% among 1,100. Potency, µM (top dose mostly 57.5 µM), for the others: at the highest dose inhibition. shares compounds with Tb PFK inh-1. Tb PFK enzyme, ATP depletion, Kinase-Glo Plus luminescence; calls by dose curve; also: nearly all actives have a fitted effect of over 60% in size
Tb PFK inh-2: validation of T. brucei phosphofructokinase inhibitors | Potency, µM (highest dose often 57.5 µM), without a hit: top-dose activity change, negative = inhibition, usual class: inhibitors | purified T. brucei PFK, ADP-Glo luminescence, 45 min | shares compounds with Tb PFK inh-1 | hit rate 41% among 1,100;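 also: plate controls were full PFK enzyme control for no effect and no enzyme control for full effect; nearly all actives have a fitted effect of over 60% in size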
Active calls of the source: *; ? = inconclusive; / = not tested or not shown; [ ] = another dose, or the depositor's remark. Unless noted, calls follow the shape of the dose curve; as a rule, active = well fitted curve in the direction sought with a large enough effect; inconclusive = small, poorly fitted or top-dose-only effect, or another doubt; inactive = no such curve, though single readings can be large; an effect the other way counts as inactive or inconclusive. Potency is read from the fitted curve at half-maximal effect.

SMILES	Tb PFK inh-1	Pin1 inhibitor	TDP1 inh	VDR inh	PLK1 PBD block	S-ASM inh	TbPFK ATP	Tb PFK inh-2
CCOC(=O)Cc1[nH]nc2c1C(c1ccoc1)C(C#N)=C(N)O2 (centres undefined)	-8%	-13%	4%	9%	?	5%	/	/
Cc1cccc(-n2c(/C=C/c3c[nH]c4ccccc34)nc3ccccc3c2=O)c1	/	?	6%[12.3 µM]	2%	/	/	/	/
Cc1c(Br)c([N+](=O)[O-])nn1CC(=O)Nc1ccc(C(N)=O)cc1	19µM*	5%	5%	-12%	-5%	1%	13µM*	27µM*
NS(=O)(=O)c1ccc(NC(=O)COc2ccc(Cl)cc2)cc1	1.9µM*	1%	/	-9%	-10%	3%	1.1µM*	?
Cc1ccc(C(=O)NC(=S)Nc2ccc(-c3ccc(CO)o3)cc2)cc1	?	3%	0%	3%	?	-2%	5%	0%
O=C1NC(=S)N(c2ccc(F)cc2)C(=O)/C1=C/c1ccccc1O	-3%	2%	/	-30%	-29%	-1%	/	/
CCN(CC)c1ncnc2c1ncn2[C@@H]1O[C@H](COP(=O)(O)OP(=O)(O)C(Br)(Br)P(=O)(O)O)[C@@H](O)[C@H]1O	/	/	8%[56.1 µM]	11%	/	/	/	/
NC(=O)CNC(=O)C1CCCc2c1[nH]c1ccc(Cl)cc21 (centres undefined)	6µM*	-15%	2%	1%	-12%	-2%	2.4µM*	3.4µM*
C=C1C2C[C@]3(C4CC5[C@@]6(C)CC[C@H](O)[C@@]5(C3CC2=O)C4[N+]([O-])(CC)C6)[C@@H]1O (some centres undefined)	/	/	6%	3%	/	/	/	/
CCc1ccc(N2C(=O)NC(=O)/C(=C/c3cccn3CCOc3ccc(C)cc3)C2=O)cc1	3%	?	5%	17%	-10%	-6%	/	/
S=C(NCc1ccc(Cl)cc1)Nc1ccncc1	8.5µM*	-6%	3%	-14%	-12%	-1%	7.6µM*	12µM*
CC1(C)C(C(Cl)Cl)C2(Cl)C(Cl)C(Cl)C1(Cl)C2(Cl)Cl (centres undefined)	/	/	-9%	-14%	/	/	/	/
CCCN1C(=O)S/C(=C/c2ccc(N3CCOCC3)o2)C1=O	?	?	6%	89µM*	105%	-12%	7%	-4%
N#Cc1ccc(NC(=O)CN2CCN(C(=O)c3cccs3)CC2)cc1Cl	-6%	1%	2%	5%	-2%	2%	/	/
N[C@H](CCCCCP(=O)(O)O)C(=O)O	/	/	-4%[56.1 µM]	-1%	/	/	/	/
CCC1(c2ccccc2)C(=O)NC(=O)N(C(=O)c2ccccc2)C1=O (centres undefined)	/	/	9%	0%	/	/	/	/
Nc1cc(C(=O)Nc2ccccc2F)ccc1N1CC2CC(C1)c1cccc(=O)n1C2 (centres undefined)	/	/	/	/	-2%	/	/	/
Cc1cc(-c2nc3c4c5c(sc4[nH]c(=O)n3n2)CCC5)c(C)o1	?	?	?	-22%	?	0%	16%	-9%
O=C(Cc1ccc(F)cc1)Nc1ccc(S(=O)(=O)N2CCCC2)cc1	17µM*	-19%	-3%[0.505 µM]	-16%	-2%	6%	?	?
c1ccc2c(CN3CCCCCCC3)c[nH]c2c1	-2%	0%	3%	5%	-2%	5%	/	/
O=C1/C(=C/c2ccco2)SC(=S)N1c1cccnc1	?	/	/	-18%	17µM*	-9%	4.3µM*	7.6µM*
COc1ccc(NCc2ccc([N+](=O)[O-])s2)cc1	?	?	12%	12%	-10%	-3%	13µM*	27µM*
CCCN(CCC)[C@@H]1CCc2c(F)ccc(O)c2C1	/	/	4%[56.1 µM]	/	/	/	/	/
c1ccc2sc(C3(N4CCCC4)CCCCC3)cc2c1	/	/	9%	-24%	/	/	/	/
Cc1cc(OC(F)F)ccc1NC(=O)Nc1ccc([N+](=O)[O-])cc1	?	7%	2%	3%	0%	-8%	?	?
SMILES	Tb PFK inh-1	Pin1 inhibitor	TDP1 inh	VDR inh	PLK1 PBD block	S-ASM inh	TbPFK ATP	Tb PFK inh-2
CC(=O)C1=C(O)[C@@H]2[C@@H]3c4c[nH]c5cccc(c45)C[C@@H]3C(C)(C)N2C1=O	/	/	11%	?	/	/	/	/
CC(C)C[C@H](NC(=O)[C@H](Cc1ccccc1)NC(=O)CNC(=O)CNC(=O)[C@@H](N)Cc1ccc(O)cc1)C(=O)N[C@@H](CCCN=C(N)N)C(=O)N[C@@H](CCCCN)C(=O)N[C@@H](Cc1ccc(O)cc1)C(=O)N1CCC[C@H]1C(=O)N[C@@H](CCCCN)C(=O)O	/	/	10%	-2%	/	/	/	/
Cc1cc(C(C#N)c2ccc(Cl)cc2)c(Cl)cc1NC(=O)c1cc(I)cc(I)c1O (centres undefined)	1%	/	18%	?	?	-7%	/	/
CC1Cc2c(cnc3c2CN(C)CC3)CO1 (centres undefined)	/	/	6%[21 µM]	/	/	/	/	/
O=C1CC(N2CCN(c3ccc(Cl)c(Cl)c3)CC2)C(=O)N1 (centres undefined)	6µM*	-1%	-3%	-14%	-5%	0%	?	?
CCC(Cl)[N+](=O)[O-] (centres undefined)	/	/	13%	/	/	/	/	/
Cc1cc(C(=O)NNC(=O)Cc2ccc(Cl)c(Cl)c2)c(C)o1	27µM*	-4%	0%	?	-15%	0%	12µM*	30µM*
COc1ccccc1Cn1c(SCC(=O)C(C)(C)C)nc2cc(C(=O)N3CCC4(CC3)OCCO4)ccc2c1=O	-2%	/	3%	/	/	/	/	/
Cc1cc(NS(=O)(=O)c2ccc(NC(=O)Cc3ccc([N+](=O)[O-])cc3)cc2)nc(C)n1	8.5µM*	-7%	0%	17%	-1%	-2%	3.8µM*	6µM*
Cc1c(C(=O)N2CCC3(CC2)OCCO3)oc2ccc(S(=O)(=O)N3CCOCC3)cc12	-1%	0%	-5%	-2%	-10%	1%	/	/
